Source: PubChem BioAssay
Shown are actives, neighbours in structure and some others; about 2.1% of the full set was active somewhere.
Abeta rescue: compounds reversing amyloid beta toxicity in yeast. yeast expressing A-beta42, growth rescue, OD600, 48 h; response scale: 0% DMSO, 100% iron-clioquinol control. Potency, µM (top dose mostly 46.1 µM), most hits filed as activators. 410,000 compounds, 0.063% hits. AID 1347071; further: nearly all actives have a fitted effect of over 55% in size
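Growth rescue measured by 600 nm absorbance after 48 h yeast culture at 30 C with compound. Values normalized between DMSO and an equimolar ferric chloride plus clioquinol control.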
aSyn rescue: alpha-synuclein toxicity inhibition in yeast; Potency, µM (series often up to 46.1 µM), inactives show at the top dose growth rescue (activation), usual class: activators; Yeast expressing alpha-synuclein, growth rescue, BacTiter-Glo, 24 h; 370,000 compounds, 0.14% hits; further: % of control where 0% means no effect; nearly all actives have a fitted effect of over 65% in size
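Screening used galactose-induced yeast with toxic alpha-synuclein levels, exposed to compound for 24 hr at 30 deg C. Cell growth, read with BacTiter-Glo luminescence, gave the measured signal.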
FUS suppressor: suppressors of FUS proteinopathy in yeast | S. cerevisiae FUS-expressing, growth rescue, OD600, 24 h | Potency, µM (titrated, usually from 76.6 µM), most hits filed as activators | 390,000 compounds, 0.24% hits | AID 1347120;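 further: plate controls were DMSO vehicle for no effect and reference control for full effect; nearly all actives have a fitted effect of over 55% in size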
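Read-out: OD at 600 nm after 24hr at 30C, reporting rescue of FUS-induced yeast toxicity. Cells at OD 0.005 in galactose (2%) minimal medium; compounds tested in a dilution series; CP55940 titration from 92uM final as control.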
TDP-43 yeast inh: rescues yeast growth from TDP-43 toxicity; TDP-43 expressing yeast growth rescue, BacTiter-Glo, 24 h; Potency, µM (highest dose often 46.1 µM), inactives show at the top dose growth rescue (activation), most hits filed as activators; 410,000 compounds, 1.8% hits; AID 652104; further: % of control where 0% means no effect; nearly all actives have a fitted effect of over 50% in size
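Readout is BacTiter-Glo luminescence of cell growth, so inhibitors register as activators. TDP-43-expressing yeast at OD600=0.02 in galactose medium, after raffinose pregrowth to mid-log, were incubated with compound for 24 hr at 30 deg C.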
The depositor's hits bear a star; i = inactive; ? = inconclusive; / = no result shown; [ ] = remark or other dose. The call rests on the fitted dose curve; in most records, active means well fitted curve in the direction sought with a large enough effect; inconclusive means small, poorly fitted or top-dose-only effect, or another doubt; inactive means no such curve, though single readings can be large; an effect the other way counts as inactive or inconclusive. Potency means the concentration at half of the fitted maximal effect.

SMILES	Abeta rescue	aSyn rescue	FUS suppressor	TDP-43 yeast inh
CC(C)c1ccc(Nc2nc(N3CCOCC3)nc(N3CCOCC3)n2)cc1	i	16%	i	?
COc1ccc2cc(C(=O)N/N=C/c3sc4ccccc4c3O)ccc2c1	i	10µM*	/	-11%
Cc1sc2ncnc(NCc3cccs3)c2c1C	i	-1%	i	18µM*
CCc1nc(NCc2ccc3c(c2)OCO3)c2oc3ccccc3c2n1	i	-12%	i	11µM*
O=C(N[C@H]1C/C=C\C[C@@H](CC(=O)N(CCO)Cc2ccccc2)C(=O)N[C@H](Cc2c[nH]c3ccccc23)COC1=O)OCC1c2ccccc2-c2ccccc21	i	-4%	20µM*	24%
CC1C(=O)OC(c2ccc(Cl)cc2)C(C)(C)C1=O (stereo unspecified)	i	16%	i	?
COc1ccc2c(c1)CC=C1C2CCC2(C)C(=O)C(=NO)CC12 (stereo unspecified)	i	6%	i	11µM*
CC1(C)CC(OC(=O)c2ccco2)CC(C)(C)N1O	i	-11%	i	-6%
CCOC(=O)[C@]12CCCC=C1N(Cc1ccco1)C(=O)[C@H](CC(=O)NCc1ccc(OC)c(OC)c1)C2	i	1%	i	14%
Cn1c(N)c(C(C[N+](=O)[O-])c2c(F)cccc2Cl)c(=O)n(C)c1=O (stereo unspecified)	i	10%	i	11µM*
Cc1ccc2c(c1)N(C(=O)CCC(=O)NCCCN(C)Cc1ccccc1)CCO2	i	-1%	i	4%
O=c1c2ccccc2ncn1CCCSc1ccccc1	i	13%	i	13µM*
COc1ccccc1C(=O)O/N=C(/c1ccncc1)c1ccc([N+](=O)[O-])cc1	i	14%	/	28µM*
CN1C(C)(C)c2ccccc2OS1(=O)=O	i	-6%	i	8%
Cc1cc(C)nc(NC(=NCCc2c[nH]c3ccc(Cl)cc23)NC(=O)c2ccccc2C)n1	i	0.56µM*	i	5%
CCCCn1nnc(NC(=S)NC(=O)c2cccs2)n1	i	-15%	/	35µM*
CCn1c(/C=C/c2ccc(F)cc2)nc2ccccc2c1=O	i	-13%	i	22µM*
OC(CNCc1ccccc1)(c1ccccc1)c1ccccc1	i	-3%	i	10%
Cc1ccc(NC(=O)C2COc3ccccc3O2)c(C)c1 (stereo unspecified)	i	2%	i	11µM*
COc1cc(-c2coc3c(C(=O)NCc4ccc(N(C)C)cc4)cccc23)ccc1O	i	25%	?	0%
COc1ccc(CCNC(=O)Cn2c(=O)n(-c3ccc(F)cc3)c(=O)c3sccc32)cc1OC	i	0.56µM*	i	4%
O=C(CCC(=O)Nc1ccccc1)N/N=C/c1ccc2c(c1)OCO2	i	2%	i	-3%
S=C1NC(c2cccs2)=CC(c2ccc(Br)cc2)N1 (stereo unspecified)	i	-6%	/	20µM*
Cc1ccc(O)c(-c2cc(-c3ccccc3[N+](=O)[O-])[nH]n2)c1	i	22µM*	/	?
O=C(Cc1ccccc1)NCCCNC(=O)Cc1ccccc1	i	0%	/	0%
SMILES	Abeta rescue	aSyn rescue	FUS suppressor	TDP-43 yeast inh
Cc1ccc(C)c(NC(=O)Cn2cc(C(=O)c3ccco3)c3ccccc32)c1	i	/	i	12%
CC(=O)c1cccc(NC(=O)CCCSc2ccccc2)c1	i	1%	i	3%
Cc1ccc(Cl)cc1-n1ncc2c(NCc3ccc(F)cc3)ncnc21	i	/	i	20µM*
O=C(Nc1nccs1)c1ccc(COc2c(F)c(F)cc(F)c2F)o1	i	-10%	i	25%
Cc1ccc(CSc2nnc(-n3c(=O)c(C#N)cc4c(=O)n5cccc(C)c5nc43)s2)cc1	i	/	i	12%
COCc1cc(S(=O)c2ccc(Cl)cc2)nc(C)n1 (stereo unspecified)	i	-17%	i	15%
O=C(CCn1c(=O)oc2ccccc21)Nc1nc2ccccc2s1	i	6%	i	28µM*
Cc1ccc(O)c(N=Nc2ccccc2)n1	i	-74%	i	11µM*
COc1ccc(-c2nn(C)c3sc(C(=O)N4CCOCC4)cc23)cc1OC	i	1%	i	12%
O=S(=O)(c1ccccc1F)N1CCC(Oc2ccc(-n3cnnn3)cc2)CC1	?	24%	i	13µM*
CCOC(=O)N/N=C1\CCc2ccccc21	i	-7%	i	-4%
CC(CC(=O)c1cccs1)CC(=O)c1cccs1	i	-11%	i	3%
COc1ccc(Nc2cc(C)nc(-n3nc(C)cc3C)n2)cc1Cl	i	/	i	?
Cc1cccc(Nc2nc(N3CCOCC3)nc(N3CCOCC3)n2)c1	i	1%	i	?
Cc1cc(N2CCOCC2)n2ncc(-c3ccccc3Cl)c2n1	i	11%	i	13µM*
C=C1CCN(Cc2ccccc2)S(=O)(=O)c2ccccc21	i	22µM*	i	-12%
O=C(COc1ccccc1F)N1CCc2ccccc2C1	i	5%	i	?
COc1ccc(-n2c(SCc3nc4ccccc4[nH]3)nc3ccccc3c2=O)cc1	/	/	35µM*	/
CC1(C)C(=O)C=CC(=O)C(C)(C)C(=O)C=CC(=O)C(C)(C)C2=CC=C(O2)C(C)(C)C(=O)C=CC1=O	i	8%	/	16µM*
CC(C)C1C(=O)N(Cc2cn(Cc3ccco3)nn2)CCS(=O)(=O)N1Cc1ccc(-c2ccc(Cl)c(Cl)c2)cc1 (stereo unspecified)	i	15%	?	28%
C=CC[C@@H](CC(=O)N[C@@H](CO)Cc1ccccc1)C(=O)N[C@H](COC(=O)[C@@H](CC=C)Cc1ccc(F)cc1)Cc1ccccc1	i	1%	i	11%
CC(C)c1cc(C(C)C)c(S(=O)(=O)NC(c2ccccn2)C23CC2C3)c(C(C)C)c1 (stereo unspecified)	i	?	?	22µM*
COc1ccc(C2=CC3=C(Br)C(=O)C(C)(OC(=O)c4ccc(Cl)nc4)C(=O)C3=CO2)cc1 (stereo unspecified)	i	-15%	i	14µM*
Cc1cccc(Cn2c(C(C)O)nc3ccccc32)c1 (stereo unspecified)	i	0%	i	11%
O=S(=O)(c1cccc(-c2csc(N/N=C/c3ccco3)n2)c1)N1CCOCC1	i	2%	?	16µM*
SMILES	Abeta rescue	aSyn rescue	FUS suppressor	TDP-43 yeast inh
O=C(CSc1nc2ccccc2nc1Cc1ccc(Cl)cc1)N1CCCCC1	i	/	?	10%
O=C(Cn1cc(SCc2cccc(Cl)c2)c2ccccc21)N1CCOCC1	?	?	?	35µM*
Cc1cccc(N(C)c2nc3ccc(C)cc3n3nnnc23)c1	i	/	i	6%
COc1ccc(CCNC(=O)CCCc2ccccc2)cc1	i	1%	i	?
Cc1nc(NCc2ccc3c(c2)OCO3)c2oc3ccccc3c2n1	i	-14%	i	4%
Cc1ccc(C)c(NC(=O)CN(C)C(=O)CSCc2c(C)noc2C)c1	i	-1%	i	1%
CC(=O)c1ccc(NC(=O)COc2ccc3c(c2)OCO3)cc1	i	-1%	i	26%[9.22 µM]
COc1cc(NC(=O)c2ccnc(N)c2)cc(C(=O)Nc2cccc(C(F)(F)F)c2)c1	i	-1%	i	6%
